Beta cell apopt: blocks beta cell apoptosis | actives 0.8% (n = 300,000) | INS-1E cytokine-induced death, ATP luminescence, 48 h; percent of positive-control rescue, neutral wells zero | protection from apoptosis, % (no concentration beside the values);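 active = Every replicate reaches about 75%, or at least half do and their mean reaches it too, limit read from the data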;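 also: higher means more ATP so stronger rescue from cytokine killing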
PAX8 reporter: inhibitors of PAX8 transcriptional activity in RMG-I cells. RMG-I TPO-luciferase reporter, SteadyGlo, 24 h. inhibition, % at 12.6 µM. actives 1.2% (n = 360,000);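 active = mean replicate inhibition at least 60% with every replicate also reaching 60%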;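 also: luciferase light reporting Pax8 driven TPO promoter activity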
CSC inhib: blocks cancer stem cells | actives 1.1% (n = 300,000) | inhibition, % at 7.5 µM | cancer stem cell-like cells viability, luminescence; in the data active = inhibition above about 75%; tested in HMLE shEcad cells
Mdm2 MdmX PPI: disrupts the human Mdm2-MdmX interaction. SaOS-2 split-luciferase Mdm2/MdmX complementation, luminescence. inhibition, % at 8 µM. actives 3% (n = 330,000);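 active = inhibition of at least 50% at 8 µM in the primary screen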
Target sequence (O15151 whole entry, looked up): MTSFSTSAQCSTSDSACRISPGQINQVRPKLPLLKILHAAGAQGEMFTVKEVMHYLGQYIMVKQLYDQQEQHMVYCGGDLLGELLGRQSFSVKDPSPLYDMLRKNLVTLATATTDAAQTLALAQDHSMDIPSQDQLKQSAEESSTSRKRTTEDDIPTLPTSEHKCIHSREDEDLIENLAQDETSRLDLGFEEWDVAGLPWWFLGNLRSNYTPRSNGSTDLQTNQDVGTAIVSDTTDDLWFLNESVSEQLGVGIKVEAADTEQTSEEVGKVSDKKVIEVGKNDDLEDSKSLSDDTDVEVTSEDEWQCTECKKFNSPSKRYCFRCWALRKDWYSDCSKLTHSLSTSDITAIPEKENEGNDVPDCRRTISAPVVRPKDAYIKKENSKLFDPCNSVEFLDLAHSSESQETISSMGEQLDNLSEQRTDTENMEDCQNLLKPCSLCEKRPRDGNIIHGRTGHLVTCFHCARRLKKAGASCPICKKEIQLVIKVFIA
Target sequence (Q00987 whole entry, looked up): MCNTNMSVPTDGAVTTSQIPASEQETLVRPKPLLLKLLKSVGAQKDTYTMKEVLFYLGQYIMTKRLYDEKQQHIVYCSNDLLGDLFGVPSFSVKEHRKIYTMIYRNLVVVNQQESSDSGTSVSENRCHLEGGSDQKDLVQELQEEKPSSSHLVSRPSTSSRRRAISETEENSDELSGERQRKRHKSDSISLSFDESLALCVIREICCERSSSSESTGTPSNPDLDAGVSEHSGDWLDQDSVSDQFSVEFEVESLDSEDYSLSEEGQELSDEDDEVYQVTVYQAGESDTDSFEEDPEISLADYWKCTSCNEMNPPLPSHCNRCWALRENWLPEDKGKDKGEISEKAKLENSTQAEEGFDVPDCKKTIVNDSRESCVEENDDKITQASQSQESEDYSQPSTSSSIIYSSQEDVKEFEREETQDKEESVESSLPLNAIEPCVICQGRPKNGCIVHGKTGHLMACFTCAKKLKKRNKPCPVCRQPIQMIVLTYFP
Shn3 inh set2: inhibitors of Schnurri-3 3'UTR reporter in osteoblasts; Clone20 osteoblast Shn3 3'UTR firefly luciferase, 24 h; inhibition, % at 12.5 µM; actives 0.52% (n = 360,000); AID 588674;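 active = mean inhibition of at least 75% with every replicate also reaching 75%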
Gli-Sufu block: antagonists of Gli-Sufu signaling; actives 0.74% (n = 340,000); Sufu-KO-LIGHT fibroblasts, Gli luciferase reporter luminescence; inhibition, % at 5 µM;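 active = inhibition above about 55%, limit read from the data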
Mdm2-MdmX conf: confirmation of human Mdm2/MdmX interaction inhibitors; inhibition, % at 8 µM; Mdm2-MdmX binding, luminescent assay; shares compounds with Mdm2 MdmX PPI; AID 489028; actives 55% (n = 10,000); in the data active = inhibition above about 40%
FLuc counter: full-length luciferase inhibition in Mdm2/MdmX counter-screen; actives 77% (n = 6,200); SaOS-2 full-length luciferase counterscreen, luminescence; AID 504607; inhibition, % at 8 µM; shares compounds with Mdm2 MdmX PPI;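 active = mean inhibition at 8 µM reaching about 37%, which flags the compound as non-specific, limit read from the data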;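 also: p53-null SaOS-2 cells with luciferase driven by a doxycycline-inducible promoter; compound on cells about two nights before reading with doxycycline added after day one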
Hits are given with their value; . = inactive; / = no result shown. The list is not random: actives were taken first. Their share in the collection is about 4%.

SMILES	Beta cell apopt	PAX8 reporter	CSC inhib	Mdm2 MdmX PPI	Shn3 inh set2	Gli-Sufu block	Mdm2-MdmX conf	FLuc counter
COc1cc(-c2nnc(COc3ccc4cc(Br)ccc4c3)o2)cc(OC)c1OC	/	.	.	60	.	.	.	/
Cc1cccc(S(=O)(=O)c2c(N)n(/N=C/c3ccccc3)c3nc4ccccc4nc23)c1	.	/	.	.	.	.	/	/
Cc1cc(C)n(-c2nc(NCCN(C)C)c3c4c(sc3n2)COC(C)(C)C4)n1	.	.	.	65.3	/	.	.	62.9
Cc1ccc(S(=O)(=O)N2CCN(CC(=O)N/N=C\c3ccc(Cl)c([N+](=O)[O-])c3)CC2)cc1	.	.	.	64	.	.	.	/
CCc1nc(N2CCN(C(=O)c3ccco3)CC2)c2c3c(sc2n1)CCCC3	.	.	/	.	.	.	/	/
Cc1nn(-c2ccccc2)c(C)c1/C=N/NC(=O)c1cc(C23CC4CC(CC(C4)C2)C3)[nH]n1	.	/	97	63	.	.	.	/
COc1ccc(-c2cc(C(=O)Nc3ccc(Cl)cc3Cl)c3ccccc3n2)cc1OC	.	.	.	.	.	.	/	/
COc1cc(-c2cc(C(=O)Nc3ccncc3)c3ccccc3n2)cc(OC)c1OC	.	.	/	.	.	.	/	/
CCN(CC)CCNc1nc(-n2nc(C)cc2C)nc2sc3c(c12)CC(C)(C)OC3	.	.	.	61.1	.	.	.	/
O=C(C[C@H]1CC[C@@H](NC(=O)Nc2cc(F)ccc2F)[C@H](CO)O1)NCc1ccncn1	/	.	/	/	/	/	/	/
COc1ccc(NC(=O)N(C)C[C@@H]2Oc3c(NS(=O)(=O)c4ccccc4)cccc3C(=O)N([C@@H](C)CO)C[C@@H]2C)cc1	/	.	/	/	/	/	/	/
COc1ccc(CNC[C@@H](CCCCN(C)Cc2ccc(OC)cc2)N2C[C@H](c3ccccc3)N(CCc3ccc(Cl)c(Cl)c3)C(=O)C2=O)cc1	99	/	107	99	95	.	100	53
Cc1cc2oc(C(=O)Nc3ccc(S(N)(=O)=O)cc3)c(C)c2cc1Cl	/	.	.	55	.	.	48	58
COc1ccc2c3c([nH]c2c1)[C@H](CO)N(Cc1nccs1)CC31CCN(C(=O)C2CCCC2)CC1	/	.	/	/	/	/	/	/
COc1ccc2c(c1)NC(c1cc(Cl)cc(Cl)c1O)c1cccn1-2 (stereo not drawn)	/	.	/	81.2	.	.	.	/
O=C(NCc1ccccc1)[C@H]1[C@H](CO)[C@H]2Cn3c(cccc3=O)[C@@H]1N2C(=O)CC1CC1	/	.	/	/	/	/	/	/
CCc1nc(N2CCN(C(=O)c3ccccc3)CC2)c2c3c(sc2n1)CCCC3	/	.	/	.	.	.	/	/
COc1ccc(C2c3ccc(O)cc3Oc3ncn(Cc4ccco4)c(=N)c32)cc1OC (stereo not drawn)	.	.	.	.	.	.	/	/
CN1CCCCN2[C@H](C1)[C@H](c1ccc(-c3cccnc3)cc1)[C@@H]2CO	/	.	/	/	/	/	/	/
Cc1cc(C)nc(NC(=NCCc2c[nH]c3ccccc23)NC(=O)C(C)(C)C)n1	.	.	.	52	.	.	.	/
O=[N+]([O-])c1ccc(C[n+]2cc(-c3ccccc3)n3c2CCCCC3)cc1	.	.	.	.	.	.	/	/
COc1cc(OC)c(OC)cc1/C=N/Nc1nc2ccccc2[nH]1	.	.	.	.	.	.	/	/
COc1ccc(CN(C)C[C@H]2OCc3cn(nn3)CCCC(=O)N([C@@H](C)CO)C[C@H]2C)cc1	/	.	/	/	/	/	/	/
Cn1cc([N+](=O)[O-])c(C(=O)Nc2ccc(-c3nc4ccccc4o3)cc2)n1	.	.	104	52	.	/	49	43
COC(=O)c1ccc(C2c3[nH]c4ccccc4c3C[C@H]3C(=O)N(C4CCN(Cc5ccccc5)CC4)CC(=O)N23)cc1 (stereo partly drawn)	.	.	.	.	.	.	/	/
SMILES	Beta cell apopt	PAX8 reporter	CSC inhib	Mdm2 MdmX PPI	Shn3 inh set2	Gli-Sufu block	Mdm2-MdmX conf	FLuc counter
CCOC(=O)/C=C/C(=O)OCC(=O)Nc1ccc(C)cc1	.	.	/	.	.	.	/	/
CCCc1nnc(NC(=O)CCS(=O)(=O)Cc2ccccc2)s1	.	.	.	57.0	.	.	.	/
Cc1ccc(Cl)cc1N1CCN(C(=O)c2cc3c(=O)[nH]c4ccccc4c3n2C)CC1	.	.	.	71.0	.	.	91.5	78.8
Cc1ccc(S(=O)(=O)Nc2ccc3c(c2)CC(=O)N([C@@H](C)CO)C[C@H](C)[C@H](CN(C)Cc2ccc4c(c2)OCO4)O3)cc1	/	.	/	/	/	/	/	/
O=C(N/N=C\c1ccc([N+](=O)[O-])s1)C1COc2ccccc2O1 (stereo not drawn)	.	.	.	51.2	.	.	55.1	87.3
CNC[C@H]1OCCCC[C@H](C)Oc2ccc(NC(=O)Nc3c(C)noc3C)cc2C(=O)N([C@@H](C)CO)C[C@H]1C	/	.	/	/	/	/	/	/
C=CCN1Cc2ccccc2[C@H]2OC(c3ccc(OCCCO)cc3)=N[C@@]2(CCC(=O)OC(C)(C)C)C1=O	/	.	/	/	/	/	/	/
CC(=O)c1nn(-c2cccc(Br)c2)cc1C(=O)c1ccc(Cl)cc1	.	.	.	53	.	.	.	/
CN(C)CCCNc1cc(C(C)(C)C)nc2c(-c3ccccc3)cnn12	113	.	99	100	/	.	52	72
O=C(Cn1ccccc1=S)c1ccc(Cl)c(Cl)c1	.	.	.	.	.	.	/	/
CCOc1ccccc1C(=O)N/N=C/c1coc2ccc(C)cc2c1=O	.	.	.	78.6	.	.	.	/
Clc1ccc(-c2csc(=Nc3cccnc3)n2CCCn2ccnc2)cc1Cl	.	.	.	66.3	.	.	.	55.4
C[C@H](CO)N1C[C@H](C)[C@H](CN(C)S(=O)(=O)c2cn(C)cn2)Oc2ncc(/C=C/c3ccccc3)cc2C1=O	/	.	/	/	/	/	/	/
COc1ccc(NC(=O)N(C)C[C@@H]2Oc3ccc(NC(=O)Cc4cn(C)c5ccccc45)cc3CC(=O)N([C@@H](C)CO)C[C@@H]2C)cc1	/	.	/	/	/	/	/	/
CNC(=O)c1nnsc1S(=O)c1ccc(Cl)cc1 (stereo not drawn)	/	.	/	98	97	.	94	.
O=S(=O)(c1cccc2cnccc12)N1CCCNCC1	/	/	.	59.1	.	.	47.0	65.2
CCOc1ccccc1Nc1cc(C)nc2ccc(C)cc12	.	.	.	.	.	.	/	/
Cc1cc(Br)ccc1SCC(=O)OC/C(O)=C(\C#N)c1nc2ccccc2[nH]1	.	.	.	83	.	.	.	/
N#C/C(=C\c1c(Cl)cccc1Cl)c1nc2ccccc2o1	.	/	.	82	.	.	.	/

Screens from PubChem.
